# Results as given in PubChem BioAssay AID588342 (National Center for Advancing Translational Sciences (NCATS), 2011).
# Hit rate of the full screen: of about 360,000 compounds, about 25,000 (6.9%) were called active. Entries that show only a call come without a potency. Not shown: some 9% with an inconclusive outcome. Calls follow the shape of the dose curve; as a rule, active = well fitted inhibition curve with a large enough effect; inconclusive = small, poorly fitted or top-dose-only effect; inactive = flat fitted curve, though single readings scatter. The full list was thinned out, with actives kept by preference.
# Target: Luciferin 4-monooxygenase (Photinus pyralis) (UniProt P08659)
# Test: qHTS profiling assay for firefly luciferase inhibitor/activator using purifed enzyme and Km concentrations of substrates (counterscreen for miR-21 project); also: nearly all actives have a fitted effect of over 55% in size
# Details: purified FLuc, luminescence inhibition; series mostly up to 57.5 µM
# Outline: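 Purified P. pyralis luciferase, 10 nM final, with Km-level 10 uM D-luciferin and 10 uM ATP in 50 mM Tris acetate pH 7.5, 10 mM Mg acetate, 0.01% Tween-20, 0.05% BSA; 6-point qHTS titration about 60 µM downward; luminescence read.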
# Potency is read from the fitted curve at half-maximal effect.
# Sequence of Luciferin 4-monooxygenase (Photinus pyralis) (P08659 whole entry, looked up): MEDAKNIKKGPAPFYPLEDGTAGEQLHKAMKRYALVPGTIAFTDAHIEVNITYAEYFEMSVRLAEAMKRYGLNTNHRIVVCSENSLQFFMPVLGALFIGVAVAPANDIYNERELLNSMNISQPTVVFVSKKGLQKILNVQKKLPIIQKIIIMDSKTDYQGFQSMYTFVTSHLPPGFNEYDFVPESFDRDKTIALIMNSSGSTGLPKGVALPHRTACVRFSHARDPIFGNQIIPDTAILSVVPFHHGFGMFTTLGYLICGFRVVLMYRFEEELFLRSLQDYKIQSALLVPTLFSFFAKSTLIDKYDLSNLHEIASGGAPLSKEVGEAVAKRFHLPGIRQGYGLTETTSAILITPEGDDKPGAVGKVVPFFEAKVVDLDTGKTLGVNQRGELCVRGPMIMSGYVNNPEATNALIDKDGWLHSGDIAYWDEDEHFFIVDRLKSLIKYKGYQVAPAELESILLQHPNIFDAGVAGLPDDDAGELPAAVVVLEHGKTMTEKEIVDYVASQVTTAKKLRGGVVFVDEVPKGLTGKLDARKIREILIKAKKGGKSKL
row,SMILES,Potency
1,Oc1c(C=Nc2cccc3nsnc23)ccc2ccccc12,1.69 µM (active)
2,COC(=O)c1cn(CC(=O)NCc2cccs2)c2ccccc12,inactive
3,Cc1c(C=O)c2ccccc2n1CC(=O)O,inactive
4,Cc1cccc(NC(=O)CSc2nc3c(c(=O)[nH]2)CCCC3)c1C,inactive
5,O=[N+]([O-])c1ccc(F)cc1Oc1nc(-c2cccnc2)nc2ccccc12,inactive
6,Cc1ccc(Cn2c(CNC(=O)Cc3cccc(C)c3)nc3cccnc32)cc1,inactive
7,O=C(Nc1ccc(N2CCN(C(=O)C3CC3)CC2)cc1)c1cccs1,inactive
8,Cn1c(=O)c2c(ncn2CC(=O)Nc2cccc(C(F)(F)F)c2)n(C)c1=O,inactive
9,O=C(Nc1ccccc1)O/N=C1/CCCc2occc21,16.9 µM (active)
10,Cc1csc(NC(=O)C2CCN(S(=O)(=O)c3ccccc3)CC2)n1,inactive
11,COc1ccccc1N1CC(C(=O)Nc2nnc(SCC(=O)NCC3CCCO3)s2)CC1=O (stereo not drawn),inactive
12,COc1cc(SC)ccc1C(=O)Nc1cc(C)ccn1,1.35 µM (active)
13,CCn1c(COc2c(C)cccc2C)nnc1SCc1nc2ccccc2c(=O)[nH]1,inactive
14,Cc1ccc(Cl)cc1N(C)C(=O)Cn1nc(Cc2cccnc2)c2ccccc2c1=O,inactive
15,CCOc1ccc(NC(=O)Cn2c(=O)n(CCCC(=O)NCc3ccc4c(c3)OCO4)c(=O)c3ccccc32)cc1,inactive
16,CC(C)c1cc(C(=O)N/N=C/c2ccoc2)c(O)c(C(C)C)c1,inactive
17,O=C(N/N=C/c1ccc(Br)o1)c1cncc(Br)c1,inactive
18,O=C(COC(=O)c1ccc(O)cc1O)NNC(=O)c1cccs1,inactive
19,Cc1ccc(C2C=C(c3ccc(Cl)cc3)Nc3nc(NC(=O)CCC(=O)O)nn32)cc1 (stereo not drawn),inactive
20,O=C1/C(=C\Nc2ccccc2)CCN1c1ncccn1,23.9 µM (active)
21,CN(C)c1ccc(C(CNS(=O)(=O)c2cc(F)ccc2F)N2CCOCC2)cc1 (stereo not drawn),inactive
22,Brc1ccccc1C1Nc2cccc3cccc(c23)N1,inactive
23,C#C[C@]1(O)CC[C@H]2[C@@H]3CCC4=CC(=O)CC[C@@H]4[C@H]3CC[C@@]21CC,inactive
24,O=C(CN1CCN(c2ccccc2O)CC1)NC(=O)NCc1ccccc1,inactive
25,COc1cc(OC)cc(C(=O)OCC(=O)Nc2sccc2C(N)=O)c1,15.1 µM (active)
26,Cc1ccc(N(C)C(=O)C2CCN(S(=O)(=O)c3ccc4c(c3)CCCN4C(=O)C3CCC3)CC2)cc1,inactive
27,Cc1cc(C)cc(OCC(=O)Nc2ccc(N3CCOCC3)cc2N2CCOCC2)c1,inactive
28,Cc1cccc(Nc2nc(C)nc(N)c2S(=O)(=O)c2ccccc2)c1,inactive
